Assay results from the supplement of paper PMC6555819.

Assays:
Experiment in all cases: PBM binding z-score (relative to random genomic background probes); higher = stronger binding; sequences stand for … in GC…GCGATTGACAGCGTAGAATGAAGG
[1] = system: FXR:RXRa (NR concentration 270 nM, RXRa partner concentration 90 nM)
In short: (§1)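 Ligand-free nuclear receptor dimers were applied to custom Agilent 4×180K protein-binding microarrays whose double-stranded probes carried direct-repeat seeds, single-nucleotide variants, half-site ablations and random human genomic background sequences in 34-nt variable regions. Incubation lasted 1 h. Binding z-scores were computed against the random background probes from regression-normalized fluorescence.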

[2] = system: LXRa:RXRa (NR concentration 270 nM, RXRa partner concentration 90 nM)
In short: as §1

[3] = system: LXRa homodimer (NR concentration 270 nM)
In short: as §1

[4] = system: LXRb:RXRa (NR concentration 270 nM, RXRa partner concentration 90 nM)
In short: as §1

[5] = system: LXRb homodimer (NR concentration 270 nM)
In short: as §1

[6] = system: PPARa:RXRa (NR concentration 270 nM, RXRa partner concentration 90 nM)
In short: as §1

[7] = system: PPARg:RXRa (NR concentration 180 nM, RXRa partner concentration 90 nM)
In short: as §1

[8] = system: PPARg:RXRa 270nM:90nM, anti-RXR (NR concentration 270 nM, RXRa partner concentration 90 nM)
In short: as §1

[9] = system: PPARg:RXRa 30nM:10nM, anti-RXR (NR concentration 30 nM, RXRa partner concentration 10 nM)
In short: as §1

[10] = system: PPARg:RXRa 90nM:30nM, anti-RXR (NR concentration 90 nM, RXRa partner concentration 30 nM)
In short: as §1

[11] = system: PPARg:RXRa DBDmut IVT, anti-RXR (DBD mutation: RXRa K156A/R161A, NR concentration 270 nM, RXRa partner concentration 90 nM)
In short: as §1

[12] = system: PPARg:RXRa IVT, anti-PPARg (NR concentration 270 nM, RXRa partner concentration 90 nM)
In short: as §1

[13] = system: PPARg DBDmut:RXRa IVT, anti-PPARg (DBD mutation: PPARg1 K132A/R137A, NR concentration 270 nM, RXRa partner concentration 90 nM)
In short: as §1

[14] = system: PPARg DBDmut IVT, anti-PPARg (DBD mutation: PPARg1 K132A/R137A, NR concentration 270 nM)
In short: as §1

[15] = system: PPARg homodimer (NR concentration 180 nM)
In short: as §1

[16] = system: PXR:RXRa (NR concentration 270 nM, RXRa partner concentration 90 nM)
In short: as §1

[17] = system: PXR homodimer (NR concentration 270 nM)
In short: as §1

[18] = system: RARa:RXR (NR concentration 270 nM, RXRa partner concentration 90 nM)
In short: as §1

[19] = system: RARa homodimer (NR concentration 270 nM)
In short: as §1

[20] = system: RARb:RXRa (NR concentration 270 nM, RXRa partner concentration 90 nM)
In short: as §1

Row | Sequence | PBM binding z-score [1] | PBM binding z-score [2] | PBM binding z-score [3] | PBM binding z-score [4] | PBM binding z-score [5] | PBM binding z-score [6] | PBM binding z-score [7] | PBM binding z-score [8] | PBM binding z-score [9] | PBM binding z-score [10] | PBM binding z-score [11] | PBM binding z-score [12] | PBM binding z-score [13] | PBM binding z-score [14] | PBM binding z-score [15] | PBM binding z-score [16] | PBM binding z-score [17] | PBM binding z-score [18] | PBM binding z-score [19] | PBM binding z-score [20]
1 | TGAATGAGGTTAAAGATCAGGGTACGTGGCGTCG | 2.96 | 2.35 | -0.149 | 1.67 | 0.353 | 4.43 | 5.59 | 6.33 | 4.71 | 6.42 | 2.05 | 3.93 | 1.21 | 0.291 | 1.09 | 2.14 | -0.073 | 3.31 | -0.532 | 2.21
2 | TCGAGTAGGTTACCAATGGGGCCTTCAGCTTTCT | -0.184 | 0.128 | -0.933 | -0.0136 | -1.01 | 0.918 | -0.264 | 0.957 | 0.922 | 0.958 | 3.36 | 2.22 | -0.652 | -1.23 | -0.653 | -0.289 | -1.01 | 0.0831 | -1.27 | 0.653
3 | AGAATGAGGTTATACGTAGATCAGGGCAGAAAGT | 2.33 | 1.89 | 0.241 | 1.77 | -0.0553 | 3.17 | 1.83 | 2.15 | 0.79 | 1.41 | 4.01 | 2.15 | 0.485 | 0.402 | 0.774 | 1.45 | 1.34 | 1.82 | 0.705 | 1.51
4 | TAGCCTAGGTCTGATCGGGCCAGTATACGCTATA | -0.28 | -0.943 | -0.639 | -0.94 | -1.01 | -0.144 | 0.0558 | -0.669 | -0.329 | -0.45 | -0.797 | -0.522 | -0.763 | -0.994 | -0.906 | -0.673 | -1.05 | -0.33 | -1.47 | -0.362
5 | ACTATTAGTTGACGTAGGGCAACCGATACGACGC | -0.0128 | -0.0574 | 0.207 | -0.148 | 0.503 | -0.147 | 1 | 0.00726 | 0.129 | 0.289 | 0.188 | 0.602 | 1.2 | 0.785 | 0.291 | -0.373 | 0.109 | -0.162 | 0.628 | 0.773
6 | TCATATAGGTAAAGGGGAAAGTCGAACGATATGA | 0.639 | 0.796 | -0.0838 | 0.901 | 0.0683 | 2.18 | 2.99 | 4.18 | 4.55 | 4.52 | 4.16 | 2.85 | 1.41 | 1.19 | 0.621 | 0.551 | 0.506 | 0.562 | 0.996 | 0.83
7 | CCAGCCAGGTGAGAAGGTAACTCAGCCTCGATTA | -0.27 | -0.406 | -0.377 | -0.292 | -0.967 | 0.458 | 0.262 | 1.03 | -0.318 | 0.318 | 0.886 | 0.642 | -1.31 | -0.676 | -0.199 | -0.486 | -0.622 | -0.386 | -0.592 | 0.364
8 | AGAACGATGGCAATGAGTTGATAGCACGGGTGGC | -0.517 | -0.814 | -0.366 | -1.05 | -0.645 | -0.643 | 0.654 | -0.25 | -0.674 | -0.599 | -0.597 | -0.751 | 0.0197 | -0.258 | -0.596 | -0.563 | -0.0123 | -0.325 | -0.149 | -0.604
9 | TCGAGTAGGTTAGGGGCAATCAGAATGGCGTCGA | 0.369 | 0.37 | -0.18 | 0.715 | -0.231 | 1.41 | 1.53 | 2.73 | 1.47 | 2.42 | 2.08 | 1.37 | -0.745 | -0.163 | 1.06 | 0.437 | 0.0887 | 0.347 | -0.176 | 1.19
